Assay outcomes: PubChem, Broad Institute
RAD52 anneal inh: RAD52 DNA annealing inhibitors, primary screen, biochemical, FRET, single point, set 2; DNA repair protein RAD52 homolog (Homo sapiens), P43351; recombinant RAD52 DNA annealing, FRET fluorescence; inhibition, % at 18.7 µM; 0.46% of 360,000 active; AID 651710, 2012;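 active = every replicate showing at least 50% inhibition; inconclusive = mean inhibition at least 50% but not in every replicate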
MLL AF4-AF9 inh: inhibitors of AF4 peptide binding to AF9, primary screen, biochemical, AlphaScreen, biotin-AF4 peptide, FLAG-AF9, single point | Protein AF-9 (Homo sapiens), P42568 | inhibition, % at 10 µM | 0.47% of 350,000 active;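 active = every replicate reaching a set inhibition limit, whatever the replicate mean, cut at about 25% in these data; inconclusive = mean inhibition reaches that limit but some replicates miss it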
GSIS activator: GLuc luminescence reporter in INS-1E cells, primary screen for activators of glucose-dependent secretion of insulin; INS-1E GLuc reporter insulin secretion, 2-3 h; activation, % at 16.6 µM; 0.61% of 370,000 active; AID 743287, 2014;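 active = lowest replicate activation of at least 40%, so every replicate reaches that level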
dFosB act-1: activators of delta FosB homodimer, primary screen, biochemical, fluorescence polarization, TAMRA-CDK5 oligo, single point; purified delta FosB; percent of positive-control signal above neutral wells; activation, % at 25 µM; Protein FosB (Mus musculus), P13346; 0.99% of 340,000 active;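 active = mean activation above about 17%, with every replicate also reaching it, limit read from the data, passing the limit was not always enough; inconclusive = only one of the two conditions met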
Target sequence (P13346 whole entry, looked up): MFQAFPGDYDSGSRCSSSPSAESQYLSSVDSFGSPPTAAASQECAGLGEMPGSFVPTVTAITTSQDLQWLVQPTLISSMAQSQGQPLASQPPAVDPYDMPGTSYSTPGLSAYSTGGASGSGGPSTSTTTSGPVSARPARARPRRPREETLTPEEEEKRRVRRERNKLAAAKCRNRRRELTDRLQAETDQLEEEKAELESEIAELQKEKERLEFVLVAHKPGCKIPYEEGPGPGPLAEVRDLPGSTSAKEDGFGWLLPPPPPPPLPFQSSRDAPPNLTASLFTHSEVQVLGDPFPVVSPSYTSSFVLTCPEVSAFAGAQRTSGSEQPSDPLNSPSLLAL
DENV2 CPE: inhibitors of DENV2 cytopathic effect, primary screen, cell-based, plate reader, single concentration | DENV2-infected cells, cytopathic effect rescue | CPE inhibition, % at 9.99 µM | 1.7% of 350,000 active; in the data active = CPE inhibition above about 20%, passing the limit was not always enough; inconclusive = no clear call, values can overlap the other calls; tested in BHK-21 cells
RAD54 branch: inhibitors of human RAD54 branch migration, primary screen, biochemical, fluorescence, single point. DNA repair and recombination protein RAD54-like (Homo sapiens), Q92698. RAD54 Holliday junction branch migration, FAM/BHQ fluorescence. inhibition, % at 10.4 µM. 0.14% of 360,000 active;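 active = mean normalized replicate activity at least 40 and at least half of replicates scoring 40 or more; inconclusive = only one of the two criteria met; inactive = mean below 40 and under half of replicates reaching 40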;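 also: inhibitors cause a drop in the FAM fluorescence signal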
dFosB act-2: activators of mouse delta FosB DNA binding, confirmation, biochemical, fluorescence polarization, TAMRA-CDK5 oligo, cherry-picked samples; shares compounds with dFosB act-1; purified delta FosB; normalised: neutral wells 0, positive control 100; activation, % at 24.9 µM; 2,400 tested, under 10 active;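 active = highest replicate activation at or above 34% and every replicate reaching that threshold; inconclusive = meets only one of the two criteria; inactive = meets neither criterion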;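 also: higher polarization means more probe DNA bound by delta FosB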
Numbers stand for hits. This is a sample that favours compounds with a hit; in the whole collection about 3.1% have one here.

How did O=C(O)[C@@H]1[C@@H](CO)[C@@H]2Cn3c(ccc(/C=C/c4ccccc4)c3=O)[C@@H]2N1C(=O)C1CCCC1 do in these assays?
RAD52 anneal inh: inactive; MLL AF4-AF9 inh: inactive; GSIS activator: inactive; DENV2 CPE: inactive

How did Cc1ccc(NC(=O)CSc2nc3nc(C)cc(C)c3c(=O)[nH]2)cc1 do in these assays?
RAD52 anneal inh: inactive; GSIS activator: inactive; dFosB act-1: 22.1; RAD54 branch: inactive; dFosB act-2: inactive

How did Cc1cc(C)cc(NC(=O)C2CCN(S(=O)(=O)c3ccc4[nH]c(=O)ccc4c3)CC2)c1 do in these assays?
RAD52 anneal inh: inactive; MLL AF4-AF9 inh: inactive; dFosB act-1: 46.3; DENV2 CPE: inconclusive; RAD54 branch: inactive; dFosB act-2: inactive

Results for COc1ccc(NC(=O)CN(c2ccc(OC)cc2)S(=O)(=O)c2ccc(OC)c(OC)c2)cc1 ?
RAD52 anneal inh: inactive; MLL AF4-AF9 inh: inactive; GSIS activator: inactive; dFosB act-1: 52; DENV2 CPE: inactive; RAD54 branch: inactive; dFosB act-2: inactive

What do the screens show for `NC(=O)c1nsc(C(=O)N(c2ccccc2)C(C(=O)NC2CCCCC2)c2ccc(O)cc2)c1N` (stereo not drawn)?
RAD52 anneal inh: inactive; MLL AF4-AF9 inh: inactive; GSIS activator: inactive; dFosB act-1: 19; DENV2 CPE: inactive; RAD54 branch: inactive; dFosB act-2: inactive

Results for O=C1Nc2c(Br)cc(Br)c3cccc1c23 ?
RAD52 anneal inh: inactive; MLL AF4-AF9 inh: inactive; GSIS activator: inactive; dFosB act-1: 89.6; DENV2 CPE: inactive; dFosB act-2: inactive

What do the screens show for `Cc1ccc(C)c(NC(=O)CN2C(=O)NC(CCc3ccccc3)C2=O)c1` (stereo not drawn)?
RAD52 anneal inh: inactive; MLL AF4-AF9 inh: inactive; GSIS activator: inactive; dFosB act-1: 34; DENV2 CPE: inactive; RAD54 branch: inactive; dFosB act-2: inactive

Results for CC(=O)c1cccc(N(C(=O)CS(=O)CC(=O)Nc2ccc(F)cc2)C(C(=O)NC2CCCCC2)c2ccc(C)o2)c1 (stereo not drawn) ?
GSIS activator: inactive; dFosB act-1: inactive; RAD54 branch: inactive

Results for CCc1ccc(C(=O)COC(=O)C(Cc2ccccc2)NC(=O)c2ccc(Cl)cc2)cc1 (stereo not drawn) ?
dFosB act-1: inactive; RAD54 branch: inactive

What do the screens show for `CN1/C(=C/C(=O)CSc2ccccc2C(=O)O)C(C)(C)c2ccccc21`?
RAD52 anneal inh: inactive; MLL AF4-AF9 inh: inactive; dFosB act-1: 19; DENV2 CPE: inactive; RAD54 branch: inactive; dFosB act-2: inactive

Results for C[C@H]1CCCCO[C@H](CN(C)Cc2ccc(C(=O)O)cc2)[C@@H](C)CN([C@@H](C)CO)C(=O)c2cc(NS(C)(=O)=O)ccc2O1 ?
RAD52 anneal inh: inactive; MLL AF4-AF9 inh: inactive; GSIS activator: inactive; DENV2 CPE: inactive; RAD54 branch: inactive

Results for Cc1ccc(NC(=O)c2cc(-c3ccccc3O)n[nH]2)cc1Cl ?
RAD52 anneal inh: inactive; MLL AF4-AF9 inh: inactive; GSIS activator: inactive; dFosB act-1: 40.7; DENV2 CPE: inactive; RAD54 branch: inactive; dFosB act-2: inactive

What do the screens show for `N#C[C@H]1[C@@H](c2ccc(C#CC3CCCCC3)cc2)[C@@H](CO)N1C(=O)Cc1ccccn1`?
RAD52 anneal inh: inactive; MLL AF4-AF9 inh: inactive; DENV2 CPE: inactive; RAD54 branch: inactive

How did Cc1csc(NC(=O)c2cc3c(C)nn(Cc4ccccc4Cl)c3s2)n1 do in these assays?
GSIS activator: inactive; dFosB act-1: 46; RAD54 branch: inactive; dFosB act-2: inactive

What do the screens show for `CC(=O)Nc1cccc(NC(=O)Nc2cccc3ccccc23)c1`?
RAD52 anneal inh: inactive; MLL AF4-AF9 inh: inactive; GSIS activator: inactive; dFosB act-1: 20.8; DENV2 CPE: inactive; RAD54 branch: inactive; dFosB act-2: inactive

Results for N=C1/C(=C\c2ccc(-c3ccc(C(=O)O)cc3)o2)C(=O)N=C2SC=C(c3ccccc3)N12 ?
RAD52 anneal inh: inactive; MLL AF4-AF9 inh: inactive; GSIS activator: inactive; dFosB act-1: inactive; DENV2 CPE: inactive; RAD54 branch: inactive

What do the screens show for `CSc1ccc(Cn2nnc(C(=O)Nc3ccc(C)c(C)c3)c2N)cc1`?
RAD52 anneal inh: inactive; MLL AF4-AF9 inh: inactive; GSIS activator: inactive; dFosB act-1: inactive; DENV2 CPE: inconclusive; RAD54 branch: inactive

Results for Cc1cc2nc(-c3ccc(SCC(=O)Nc4nccs4)nc3)[nH]c2cc1C ?
GSIS activator: inactive; dFosB act-1: 58; RAD54 branch: inactive; dFosB act-2: inactive

What do the screens show for `COc1nc(Nc2cccc([N+](=O)[O-])c2)nc(OC)n1`?
RAD52 anneal inh: inactive; MLL AF4-AF9 inh: inactive; GSIS activator: inactive; dFosB act-1: 106; DENV2 CPE: inactive; dFosB act-2: inactive

Results for CN(C)C(=O)[C@@H]1[C@@H](CO)[C@@H]2Cn3c(ccc(-c4ccc(F)cc4)c3=O)[C@@H]2N1C(=O)c1ccccn1 ?
RAD52 anneal inh: inactive; MLL AF4-AF9 inh: inactive; GSIS activator: inactive; DENV2 CPE: inactive; RAD54 branch: inactive

What do the screens show for `COc1ccc(-c2nc(Cn3c(SCc4ccc(C)cc4)nc4ccncc43)c(C)o2)cc1OC`?
RAD52 anneal inh: inactive; MLL AF4-AF9 inh: inactive; dFosB act-1: 38.8; DENV2 CPE: inactive; RAD54 branch: inactive; dFosB act-2: inactive

What do the screens show for `CC(=O)c1ccc(N(C(=O)CS(=O)CC(=O)Nc2ccc(F)cc2)C(C(=O)NC2CCCCC2)c2cccs2)cc1` (stereo not drawn)?
RAD52 anneal inh: inactive; MLL AF4-AF9 inh: inactive; GSIS activator: inactive; dFosB act-1: 20; DENV2 CPE: inactive; dFosB act-2: inactive

How did O=c1c(-c2ccccc2)c(O)c2c(n1-c1ccccc1)CCCC2 do in these assays?
GSIS activator: inactive; dFosB act-1: inactive

Results for CCOC(=O)c1c(NC(=O)C2CCCO2)sc(C(N)=O)c1C (stereo not drawn) ?
GSIS activator: inactive; dFosB act-1: inactive; RAD54 branch: inactive

What do the screens show for `CO[C@@H]1CN(C)C(=O)c2ccc(NC(=O)Nc3cc(F)ccc3F)cc2OC[C@H](C)NC[C@H]1C`?
RAD52 anneal inh: inactive; MLL AF4-AF9 inh: inactive; GSIS activator: inactive; DENV2 CPE: inactive; RAD54 branch: inactive

How did CCOc1cc2[nH]c(=S)n(Cc3ccc(C)o3)c(=O)c2cc1OCC do in these assays?
RAD52 anneal inh: inactive; MLL AF4-AF9 inh: inactive; GSIS activator: inactive; dFosB act-1: 34; DENV2 CPE: inactive; RAD54 branch: inactive; dFosB act-2: inactive

Results for Cc1ccc(NC(=O)Cn2nnc(C(=O)NCCc3ccccc3)c2N)c(C)c1 ?
dFosB act-1: 29; RAD54 branch: inactive; dFosB act-2: inactive
